Compounds without any hit were thinned out: in the full panel of roughly 83,000, 20% have a hit.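 48-hour exposure, single concentration, 96-well plates; percent growth endpoint where 0 means no net growth. Active: below 10.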 Calls of active or inactive are those of the source.
These molecules were tested on NCI-H226 lung (assay: NCI-60 one-dose screen, 48 h (100 = growth as untreated, 0 = no growth, -100 = all killed)). Settings: 10 µM unless noted.
Protocol: Growth inhibition of the NCI-H226 human Non-Small Cell Lung tumor cell line is measured as a screen for anti-cancer activity. Cells are grown in 96 well plates and exposed to the test compound for 48 hours. Compounds are tested at a single concentration, which is 10^-5 M for most compounds. The reported endpoint is percent growth (GI% or GIPRCNT), where numbers from 0 - 100% represent growth inhibition, and numbers from -100% - 0 represent cell death. For example, a value of 40 represents 60% growth inhibition. A value of 0 means no net growth occurred over the course of the experiment. A value of -40 indicates 40% of cells at the beginning of the experiment died by the end of the experiment. A value of -100 means all cells are dead at the end of the experiment.
NCI-60 Human Tumor Cell Lines Screen was performed using the standard one-dose NCI protocol, which is described in more detail at https://dtp.cancer.gov/discovery_development/nci-60/default.htm.
Compounds with GIPRCNT values below 10 were considered active. Activity score was based on GIPRCNT using the following formula: […]
Score is 0 for GIPRCNT values of 100 or above, 50 for GIPRCNT values of 0, and 100 for GIPRCNT values of -100.

Q: With `NS(=O)(=O)c1ccc(NC(=O)/C(=C\c2ccc(Cl)cc2Cl)NC(=O)c2ccccc2)cc1` as the molecule, how does the growth read?
A: Its growth is 103% (inactive).

Q: `CC1=C(C(=O)Nc2nc(-c3ccc(Cl)cc3)cs2)[C@H](c2ccc(O)cc2)NC(=O)N1` was tested. Which growth did it give?
A: The growth was 87.8% (inactive).

Q: `CNC(C)[C@H]1CCC2C3CC=C4C(=O)[C@@H](NC(=O)C=C(C)C)CC[C@]4(C)C3CC[C@@]21C` (stereo not given in full) was tested. Which growth did it give?
A: Its growth is 46.5% (inactive).

Q: `O=C(CSc1nc(-c2ccccc2)cc(=O)[nH]1)Nc1nc(-c2ccccc2)cs1` was tested. Which growth did it give?
A: The growth was 76.2% (inactive).

Q: `CN(C)c1ccc(/C=C(\C#N)c2cc3ccccc3[nH]2)cc1` was tested. Which growth did it give?
A: The growth was 70.8% (inactive).

Q: For `C=CCC(CCCC)(C(=O)OCC)C(=O)OCC`, which growth is on record?
A: Its growth is 106% (inactive).

Q: For `Nc1ncnc2c1N=C(c1ccc3c(c1)OCO3)CC(c1cccc(Nc3ccnc4cc(C(F)(F)F)ccc34)c1)N2` (stereo not given), which growth is on record?
A: Its growth is 78.1% (inactive).

Q: For `S=c1[nH]c(=S)c2c(-c3ccccc3)c(-c3ccccc3)oc2[nH]1`, which growth is on record?
A: Its growth is 92.7% (inactive).

Q: Which growth does the source give for `CCNc1ccc(-c2nc3ccccc3n3cccc23)cc1` here?
A: The growth was 68.8% (inactive).

Q: How did the growth turn out when `CC1=C(C(=O)Nc2ccccc2)C(c2ccc3c(c2)OCO3)NC(=S)N1` (stereo not given) was run?
A: The growth was 96.7% (inactive).

Q: `O=C(O)COc1ccc(Cl)c(Cl)c1` was tested. Which growth did it give?
A: The growth was 94.1% (inactive).

Q: With `CC(=O)/C(=C/c1ccc([N+](=O)[O-])cc1)C(=O)c1ccccc1` as the molecule, how does the growth read?
A: The growth was 81.5% (inactive).

Q: For `CN1CCN(C(=O)C(C)(C)c2ccc(C(=O)Nc3cn4cc(-c5ccncc5)ccc4n3)cc2)CC1`, which growth is on record?
A: The growth was 9.69% (active).

Q: How did the growth turn out when `Cc1ccc(NC(=O)Cn2c(Br)nc3c2c(=O)n(C)c(=O)n3C)cc1` was run?
A: Its growth is -13.2% (active).

Q: For `Cc1ccc(/C=C/C(=O)Nc2ncc(Cc3ccc(F)cc3)s2)o1`, which growth is on record?
A: The growth was 85.8% (inactive).

Q: With `Fc1cccc(-c2ccc3c(c2)C2(CCNCC2)CN3)c1` as the molecule, how does the growth read?
A: Its growth is 98% (inactive).

Q: For `COc1ccc(N2CCC(=S)NC2=S)cc1`, which growth is on record?
A: The growth was 86.4% (inactive).

Q: With `Cc1c2ccncc2c(C)c2c1c1cc(CO)ccc1n2C` as the molecule, how does the growth read?
A: The growth was -49.2% (active).

Q: For `COc1ccc(-c2nn(-c3ccccc3)cc2/C=C/C(=O)NNC(=O)Nc2ccc(C)cc2)cc1`, which growth is on record?
A: The growth was 97.2% (inactive).

Q: Which growth does the source give for `C=C(C)[C@@H]1CC[C@]2(C(N)=O)CC[C@]3(C)[C@H](CC[C@@H]4[C@@]5(C)CC[C@H](OCCC#N)C(C)(C)[C@@H]5CC[C@]43C)[C@@H]12` here?
A: Its growth is 84.1% (inactive).

Q: With `CN1CCN(C(=O)[C@@]2(C)CC[C@]3(C)CC[C@]4(C)C(=CC[C@@H]5[C@@]6(C)CCC(=O)NC(C)(C)[C@@H]6CC[C@]54C)[C@@H]3C2)CC1` as the molecule, how does the growth read?
A: The growth was 68.3% (inactive).

Q: How did the growth turn out when `CCCn1cnc2c(c1=N)C(c1ccc(F)cc1)c1sc3c(F)cccc3c1O2` (stereo not given) was run?
A: Its growth is 74.7% (inactive).

Q: For `CC1CCN(C(=O)CCCl)c2ccccc21` (stereo not given), which growth is on record?
A: Its growth is 105% (inactive).

Q: Which growth does the source give for `CN(CCCNC(=O)Cc1ccc2ccc3cccc4ccc1c2c34)CCCNc1cc(-c2ccc3ccccc3c2)nc2ccccc12` here?
A: The growth was -39.5% (active).

Q: How did the growth turn out when `CCN1CCN(C(=O)[C@]23CC[C@@H](C)[C@H](C)[C@@H]2C2=CC[C@@H]4[C@@]5(C)C/C(=C/c6cccnc6)C(=O)C(C)(C)[C@@H]5CC[C@@]4(C)[C@]2(C)CC3)CC1` was run?
A: Its growth is 47.8% (inactive).

Q: For `CC1CCN(C(=S)SCC(=O)NC(=O)c2ccccc2)CC1`, which growth is on record?
A: Its growth is 109% (inactive).

Q: How did the growth turn out when `CCN1CCN(CCNc2nccc(-c3c(-c4ccc(F)c(OC)c4)nc4sccn34)n2)S1(=O)=O` was run?
A: Its growth is 109% (inactive).

Q: `CC(C)(C)n1cc(-c2ccnc(NCCCNS(=O)(=O)c3ccc(C(F)(F)F)cc3)c2)c(-c2cccc(F)c2)n1` was tested. Which growth did it give?
A: The growth was 91.1% (inactive).

Q: Which growth does the source give for `Cc1ccc(/C=C/C(=O)c2cccc(OCCCOc3cccc(C(=O)/C=C/c4ccc(C)cc4)c3)c2)cc1` here?
A: Its growth is 77.5% (inactive).

Q: With `CC(=O)O[C@H]1C[C@@H]2C(C)(C)C(=O)CC[C@@]2(C)c2ccc(C(C)C)cc21` as the molecule, how does the growth read?
A: Its growth is 101% (inactive).

Q: With `O=C(NCc1cccc(CNC(=O)Nc2nc3ccccc3[nH]2)c1)Nc1nc2ccccc2[nH]1` as the molecule, how does the growth read?
A: Its growth is -22.2% (active).

Q: Which growth does the source give for `NC(=O)c1c(NC(=O)c2cccc(C(F)(F)F)c2)sc2c1CCC(=O)C2` here?
A: The growth was 34.2% (inactive).

Q: For `CCOC(=O)c1nn(CC(O)c2ccccc2)c(NC(=O)Nc2cccc(F)c2)c1C` (stereo not given), which growth is on record?
A: The growth was 84.8% (inactive).

Q: `COc1ccccc1C(=O)Nc1cccc(NC(=O)c2ccoc2C)c1` was tested. Which growth did it give?
A: Its growth is 70.7% (inactive).

Q: For `CC1C=CC(OC(=O)C(C)(O)CCC(O)(C(=O)OC2CC(O)C(C(C)C)CC2(C)O)C(C)C)(C(C)C)CC1` (stereo not given), which growth is on record?
A: Its growth is -48.6% [4.63 µM] (active).

Q: Which growth does the source give for `Cc1cccc(Oc2ccc(Nc3ncnc4ccc(NC(=O)CN5CCN(C)CC5)cc34)cc2Cl)c1` here?
A: The growth was 85.2% (inactive).

Q: Which growth does the source give for `CC1C(/C=N/NC(N)=S)C(C#N)(C#N)C1(C#N)C#N` (stereo not given) here?
A: Its growth is 101% (inactive).

Q: How did the growth turn out when `CCCCCCCC/C=C\CCCCCCCCOc1ccc(CC(=O)NCC[N+]2(C)CCOCC2)cc1` was run?
A: The growth was 71.1% (inactive).

Q: With `COc1ccc(C(=O)Cn2c(C(=O)c3ccc(OC)cc3)nc3ccccc32)cc1` as the molecule, how does the growth read?
A: Its growth is 37.4% (inactive).

Q: `Cc1ccc2nc(/C(C#N)=C(/CCCO)NC(Cc3ccccc3)C(=O)OCc3ccccc3)[nH]c(=O)c2c1` (stereo not given) was tested. Which growth did it give?
A: Its growth is 103% (inactive).
